PubChem BioAssay AID485270 (The Scripps Research Institute Molecular Screening Center, 2010)
Out of some 330,000 compounds screened, about 5,800 (1.8%) were called active. Cut-off read from the data, not from the text of the source: active = inhibition mostly above about 38% (no sharp cut-off); inactive = mostly below about 40%. The list comes from a sample in which actives are over-represented; it also holds similar structures and randomly drawn compounds.

The compounds below were run against Orexin/Hypocretin receptor type 1 (Homo sapiens) (UniProt O43613) (assay: blocks the human orexin 1 receptor (AID 485270;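 note: 0% = agonist challenge alone and 100% = reference antagonist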)). Conditions: OX1R-expressing cells, FRET antagonist read-out; at 6.6 µM; hits give high values.
Orexin/Hypocretin receptor type 1 (Homo sapiens), sequence (O43613 whole entry, looked up): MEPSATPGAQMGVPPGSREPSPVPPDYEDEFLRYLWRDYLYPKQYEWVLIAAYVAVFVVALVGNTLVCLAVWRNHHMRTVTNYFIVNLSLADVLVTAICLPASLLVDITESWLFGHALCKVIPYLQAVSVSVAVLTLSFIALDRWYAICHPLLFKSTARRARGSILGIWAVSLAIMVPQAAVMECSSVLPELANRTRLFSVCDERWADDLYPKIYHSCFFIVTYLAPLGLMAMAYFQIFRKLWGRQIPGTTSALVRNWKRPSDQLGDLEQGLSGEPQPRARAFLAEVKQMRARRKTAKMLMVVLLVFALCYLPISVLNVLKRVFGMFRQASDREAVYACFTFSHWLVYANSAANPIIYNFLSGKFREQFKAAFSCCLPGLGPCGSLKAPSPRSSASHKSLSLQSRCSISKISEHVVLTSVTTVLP
For `O=C(CSC1c2ccccc2-c2ccccc21)N/N=C/c1ccccc1`, the inhibition was 53.4% (inactive).
In the case of `O=C(N/N=C/c1c(O)n(C2CC2)c(=S)[nH]c1=O)c1ccccc1Cl`, the inhibition is reported as 16.5% (inactive).
With `O=C(Cc1ccccc1)N1CCN(C2CCCCCC2)CC1` the inhibition was -3.88% (inactive).
For `COc1cccc(-c2nc3ccc(N4CCN(C)CC4)cc3[nH]2)c1`, the inhibition was 20.4% (inactive).
With `CN1CCN(Cc2ccc(OC(F)(F)F)cc2)CC1` the inhibition was 2.95% (inactive).
`O=C(N/N=C/c1c(O)n(C2CC2)c(=S)[nH]c1=O)c1ccccc1` was tested, and the inhibition was 48.4% (active).
In the case of `O=C(N/N=C/c1c(O)n(Cc2ccccc2)c(=O)[nH]c1=O)c1ccccc1`, the inhibition is reported as 20.1% (inactive).
For `O=c1[nH]c(CN2CC=C(c3ccccc3)CC2)nc2scc(-c3cccs3)c12`, the inhibition was 7.54% (inactive).
With `CNC(=O)Nc1ccc(C(O)(C(=O)OC)C(F)(F)F)cc1` (stereo not given) the inhibition was 1.75% (inactive).
For `CC(=O)Nc1ccc(C(=O)C(Cc2ccccc2)N(C)C)cc1` (stereo not given), the inhibition was 4.57% (inactive).
With `O=C1N=c2ccccc2=C/C1=C\c1c(O)[nH]c(=S)[nH]c1=O` the inhibition was 42.6% (inactive).
In the case of `COc1ccccc1N=Nc1c(O)[nH]c(=S)[nH]c1=O`, the inhibition is reported as 55.9% (active).
For `Cc1cccc2c(CCN)c[nH]c12`, the inhibition was 13.2% (inactive).
With `CN(c1ccccc1)c1ccc([N+](=O)[O-])c2nonc12` the inhibition was 73.5% (active).
For `CCN1CCN(c2ccc([N+](=O)[O-])cc2C#N)CC1`, the inhibition was 30.8% (inactive).
`CN1CCN(c2cc(N3CCNCC3)ccc2[N+](=O)[O-])CC1` was tested, and the inhibition was 61% (active).
With `CCN(CC)c1ccc([N+](=O)[O-])c2cccnc12` the inhibition was 28.8% (inactive).
With `COc1ccc2c(c1O)-c1cccc3c1[C@@H](C2)N(C)CC3` the inhibition was 21.8% (inactive).
`Cc1nc2ccc(N3CCN(C)CC3)cc2nc1C` was tested, and the inhibition was 36.4% (inactive).
In the case of `CCOCCc1c(O)[nH]c(=S)[nH]c1=O`, the inhibition is reported as -2.14% (inactive).
